According to ChEMBL document CHEMBL1157539, “Thousands of chemical starting points for antimalarial lead identification” (Nature, 2010):

Tests used:
Assay type in all cases: functional
[1] = test system: Plasmodium falciparum; experiment: GSK_TCMDC: Inhibition of Plasmodium falciparum 3D7 in whole red blood cells, using parasite LDH activity as an index of growth. Test compounds present at 2uM
[2] = test system: Plasmodium falciparum; experiment: GSK_TCMDC: Inhibition of Plasmodium falciparum Dd2 in whole red blood cells, using parasite LDH activity as an index of growth. Test compounds present at 2uM
[3] = test system: HepG2; experiment: GSK_TCMDC: Percent inhibition of human HepG2 cell line. Test compounds present at 10uM.

Structure (SMILES)	Inhibition [1] [%]	Inhibition [2] [%]	Inhibition [3] [%]
Cc1cccc2nc(-c3ccc(-c4cccc(CNCCCN5CCCC5=O)c4)s3)[nH]c12.O=C(O)C(F)(F)F	100	26	14
CNCCNCc1ccc(-c2cccc(-c3nc4cc(F)ccc4[nH]3)c2)cc1.O=C(O)C(F)(F)F	93	1	10
CC(Cc1ccc(OCc2ccccc2)cc1)Nc1nc(O)c2ccccc2n1.Cl (centres undefined)	98	96	2
COc1cccc2cc(C(=O)N[C@@H](CC(C)C)C(=O)N[C@H](C=NN3CC(=O)NC3=O)CC(C)C)oc12	86	64	3
CC1CCCC(Nc2noc(-c3sccc3Br)n2)C1 (centres undefined)	100	99	7
FC(F)(F)c1ccc2[nH]c(-c3ccc(-c4ccc(CNCc5ccccc5)cc4)cc3)nc2c1.O=C(O)C(F)(F)F	100	96	22
COc1ccc2nccc([C@@H](O)CN3CCC(NC(=O)c4cccc(-c5cc(C)no5)c4)CC3)c2c1	93	89	19
CS(=O)(=O)O.CSc1ccc2ccccc2c1CNCCCCCCNCc1c(SC)ccc2ccccc12	99	74	83
CC(C)NCc1ccc(-c2cccc(-c3nc4ccccc4[nH]3)c2)cc1.O=C(O)C(F)(F)F	100	34	21
CC(C)N1CCC(N(Cc2ccc(-c3ccc(C(F)(F)F)cc3)cc2)C(=O)Cn2c(SCc3cccc(F)c3F)cc(=O)c3ccccc32)CC1.O=C(O)C(O)C(O)C(=O)O	100	77	52
CC(C)CC1c2[nH]c3ccccc3c2CCN1C(=O)CCc1ccccc1 (centres undefined)	92	82	0
CN(CCCCNC(=O)/C=C/c1ccccc1)C1CC2(CCN(C(=O)OC(C)(C)C)CC2)c2ccccc21 (centres undefined)	87	51	11
O=C(O)C(F)(F)F.OC1CCCN(Cc2ccc(-c3ccc(-c4nc5cc(F)ccc5[nH]4)s3)cc2)C1 (centres undefined)	100	99	40
O=C(NCc1cccc(F)c1)Nc1cccc(-c2cccc(-c3nc4cc(C(F)(F)F)ccc4[nH]3)c2)c1	93	32	55
COc1cccc(C(=O)Nc2nonc2-c2ccc(OC)c(OC)c2)c1	97	50	7
Cc1ccccc1C1CCN(C2CCC(NC(=O)/C=C/c3ccc(F)cc3)CC2)CC1 (centres undefined)	87	30	61
O=C(O)C(F)(F)F.O=C1OC(c2ccccc2)(c2ccccc2)CN1CC1CCN(Cc2ccc(O)c(Cl)c2)CC1	98	90	26
CCOC(=O)c1c(CN(CC)CC)n(-c2ccccc2)c2cc(Br)c(O)cc12	93	46	14
COCc1ccc(CN2CCC(C(=O)Nc3ccc(-c4nc5ccccc5[nH]4)cc3)CC2)o1	97	13	13
Cc1cc(Nc2cccc(C(F)(F)F)c2)nc(NCc2ccccc2)n1	100	95	17
Cc1ccc(Nc2nnc(SCC(=O)Nc3ccc(CN4CCCC4)cc3)s2)cc1	91	0	4
N#Cc1ccc(CN2CCC(Oc3ccc(NC(=O)c4cccs4)cc3Cl)C2)cc1.O=C(O)C(F)(F)F (centres undefined)	96	95	31
O=C(O)C(F)(F)F.c1ccc(CCNCc2cccc(-c3ccc(CNc4ccc5ncccc5c4)cc3)c2)cc1	93	27	43
CC(C)(C)c1ccc(-c2csc(NC(=O)CC(c3ccccc3)c3ccccc3)n2)cc1	86	64	3
c1ccc(N2CCN(c3cc(-c4cccnc4)nc(-c4ccncc4)n3)CC2)nc1	99	22	22
O=C(Nc1ccc2c(c1)OCO2)NC1CCN(c2ccnc(Nc3ccc(F)cc3)n2)C1 (centres undefined)	100	89	5
O=C(Nc1ccc(-c2nc3ccccc3[nH]2)cc1)C1CCN(Cc2ccccc2)CC1	100	82	12
Cc1cccc2nc(-c3ccc(-c4ccc(CNCc5ccc(CN)cc5)cc4)cc3)[nH]c12.O=C(O)C(F)(F)F	100	46	14
